In PubChem BioAssay (EPA / NIEHS):
Active and inactive are the calls of the source. Rule for the calls: active = hit-call score of the fitted dose curve at least 0.9, where 1 is the maximum; inactive = score below 0.9.

Columns and labels:
[1] = ATG_CRE_CIS: Attagene CIS-FACTORIAL HepG2 Assay for human cAMP Responsive Element (CRE) binding protein 3 (AID 2282926); details: HepG2 CRE cis-reporter, Attagene multiplexed mRNA; actives raise or lower the signal
In short: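 Induced reporter mRNA from a CRE cis element, measured in HepG2 among many multiplexed units at 24 h. Detection used RT-PCR plus capillary electrophoresis of fluorescent fragments; DMSO served as negative control.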

[2] = molecular target: CCAAT/enhancer-binding protein beta (Homo sapiens) (UniProt P17676); assay: ATG_C_EBP_CIS: Attagene CIS-FACTORIAL HepG2 Assay for human CCAAT/Enhancer Binding Protein (C/EBP) beta (AID 2282927); details: HepG2 Attagene cis-factorial transcription factor reporter; actives raise or lower the signal
In short: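 Changes in reporter mRNA, rather than exogenous chimeric receptor activity, reflect native C/EBP signalling in transfected HepG2 cells dosed for 24 h; transcripts are detected by RT-PCR and capillary electrophoresis.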

[3] = ATG_CMV_CIS: Attagene CIS-FACTORIAL HepG2 Assay for human CMV (Internal Marker) (AID 2282928); details: HepG2 CMV promoter reporter, transcription factor profiling; actives raise or lower the signal;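 note: endpoint acts as a background internal control marker rather than a target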
In short: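 24 h chemical treatment, HepG2 with transient multi-reporter transfection; RNA → oligo(dT) RT → PCR → 6-FAM extension → HpaI digest → CE fluorescence. Bidirectional fit, DMSO negative control.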

[4] = ATG_DR4_LXR_CIS: Attagene CIS-FACTORIAL HepG2 Assay for human Liver X Receptor (LXR), DR4 submotif (AID 2282929); details: HepG2 Attagene DR4 cis-reporter, mRNA transcription; actives raise or lower the signal
In short: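 HepG2, transient MRTU transfection, cis-element (DR4) promoter; 24 h compound exposure; total RNA → oligo(dT) RT → PCR → 6-FAM primer extension → HpaI cut → CE. Gain/loss vs DMSO, bidirectional fit.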

[5] = molecular target: Aryl hydrocarbon receptor (Homo sapiens) (UniProt P35869); assay: ATG_Ahr_CIS: Attagene CIS-FACTORIAL HepG2 Assay for human Aryl Hydrocarbon Receptor (Ahr) (AID 2282930); details: HepG2 AhR cis-factorial reporter transcription; actives raise or lower the signal
In short: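 HepG2, transient MRTU (cis) transfection, 24 h exposure. RNA → cDNA → PCR → 6-FAM primer extension → HpaI 2 h 37 C → CE. Fit: bidirectional, DMSO baseline.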

[6] = ATG_AP_1_CIS: Attagene CIS-FACTORIAL HepG2 Assay for human Activator Protein 1 (AP-1) (AID 2282931); details: HepG2 Attagene cis-factorial AP-1 reporter mRNA; actives raise or lower the signal
In short: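 Transient MRTU transfection of HepG2 → 24 h chemical treatment → RNA isolation, RT-PCR, 6-FAM labelling, HpaI digest → capillary electrophoresis. Fit: bidirectional, DMSO negative control.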

[7] = ATG_AP_2_CIS: Attagene CIS-FACTORIAL HepG2 Assay for human Activator Protein 2 (AP-2) (AID 2282932); details: HepG2 AP-2 cis-reporter, Attagene transcription factor profiling; actives raise or lower the signal
In short: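 Transiently transfected HepG2 cells are exposed to chemical for 24 h. Reporter transcripts are then measured as fluorescence following RT-PCR and capillary separation, and gain- or loss-of-signal is fitted relative to DMSO.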

[8] = ATG_BRE_CIS: Attagene CIS-FACTORIAL HepG2 Assay for human Bone Morphogenetic Protein (BMP) Response Element (BRE) (AID 2282933); details: HepG2 BMP response element reporter, Attagene transcription factor profiling; actives raise or lower the signal
In short: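 Transient MRTU transfection of human HepG2 liver cells; 24 h compound treatment; total RNA isolated, reverse-transcribed, PCR-amplified, 6-FAM labelled, HpaI-cut, capillary electrophoresis. DMSO = negative control/baseline, bidirectional fit.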

[9] = molecular target: Transcription factor E2F1 (Homo sapiens) (UniProt Q01094); assay: ATG_E2F_CIS: Attagene CIS-FACTORIAL HepG2 Assay for human E2F Transcription Factor 1 (AID 2282935); details: HepG2 Attagene cis-reporter, E2F reporter RNA transcripts; actives raise or lower the signal
In short: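 Fluorescent RT-PCR products, digested with HpaI for 2 h at 37 C, are separated by capillary electrophoresis. Source RNA comes from transfected HepG2 cultures treated for 24 h.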

[10] = ATG_E_Box_CIS: Attagene CIS-FACTORIAL HepG2 Assay for human Enhancer Box (E-box) (AID 2282936); details: HepG2 E-box cis-reporter transcription, actives raise or lower the signal
In short: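 Fluorescent reporter fragments separated by capillary electrophoresis gave the signal; mRNA came from HepG2 cells transfected with cis-element reporters and treated 24 h. Curves fitted bidirectionally relative to DMSO controls.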

[11] = ATG_M_61_CIS: Attagene CIS-FACTORIAL HepG2 Assay for M61 Transcription Factor (Internal Marker) (AID 2282937); details: HepG2 Attagene CIS-FACTORIAL M61 internal marker reporter; actives raise or lower the signal
In short: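 Human liver HepG2, transient MRTU transfection (cis promoter elements), 24 h compound. Total RNA → oligo(dT) RT → PCR → FAM label → HpaI → CE. Internal background marker; bidirectional fitting, DMSO = baseline.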

[12] = ATG_EGR_CIS: Attagene CIS-FACTORIAL HepG2 Assay for human Early Growth Response 1 (EGR1) (AID 2282938); details: HepG2 Attagene CIS-FACTORIAL EGR reporter mRNA; actives raise or lower the signal
In short: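 Transient transfection of human HepG2 with multiple cis-regulated reporter units, chemical exposure 24 h, total RNA isolated. Reverse transcription, PCR, fluorescent labelling and capillary electrophoresis quantify reporter transcripts; activity fitted bidirectionally against DMSO.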

[13] = ATG_M_19_CIS: Attagene CIS-FACTORIAL HepG2 Assay for M19 Transcription Factor (Internal Marker) (AID 2282939); details: HepG2 Attagene CIS-FACTORIAL M19 internal marker reporter; actives raise or lower the signal
In short: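 Transfect HepG2 with MRTU reporter library → dose chemical, 24 h → isolate total RNA, reverse-transcribe with oligo(dT) → PCR, 6-FAM label, HpaI cut (2 h, 37 C) → capillary electrophoresis. Bidirectional fit vs DMSO.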

[14] = ATG_FoxO_CIS: Attagene CIS-FACTORIAL HepG2 Assay for human Forkhead box O (FoxO) (AID 2282943); details: HepG2 Attagene cis-reporter, FoxO element, mRNA; actives raise or lower the signal
In short: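 Human hepatoma HepG2 cells carry transiently introduced reporter transcription units controlled by cis promoter elements. Chemical treatment lasted 24 h, and mRNA signal was compared with DMSO.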

[15] = ATG_GATA_CIS: Attagene CIS-FACTORIAL HepG2 Assay for human GATA Binding Protein (AID 2282944); details: HepG2 GATA cis-element reporter, Attagene multiplex mRNA; actives raise or lower the signal
In short: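 Transient MRTU transfection, HepG2, 24 h compound exposure. Total RNA → oligo(dT) RT → PCR → 6-FAM primer extension → HpaI cut → CE. Bidirectional fit vs DMSO.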

[16] = ATG_GLI_CIS: Attagene CIS-FACTORIAL HepG2 Assay for human Zinc Finger Protein GLI1 (AID 2282945); details: HepG2, Attagene cis-factorial reporter mRNA, GLI element; actives raise or lower the signal
In short: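 Bidirectional curve fits relative to DMSO, using reporter mRNA levels from RT-PCR plus capillary electrophoresis. Cells were HepG2 transiently carrying cis-regulated reporter constructs, harvested 24 h after dosing.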

[17] = ATG_Ets_CIS: Attagene CIS-FACTORIAL HepG2 Assay for human Erythroblast Transformation Specific (ETS) (AID 2282941); details: HepG2 ETS cis-reporter transcription, actives raise or lower the signal
In short: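 Cis-regulated reporter mRNA induction in HepG2 (transient transfection), 24 h exposure, RT-PCR plus capillary electrophoresis detection; DMSO serves as negative control and baseline.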

[18] = molecular target: Hepatocyte nuclear factor 3-beta (Homo sapiens) (UniProt Q9Y261); assay: ATG_FoxA2_CIS: Attagene CIS-FACTORIAL HepG2 Assay for human Forkhead box A2 (FOXA2) (AID 2282942); details: HepG2 cis-reporter transcription factor activity, 24 h; actives raise or lower the signal
In short: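 Transient MRTU transfection of HepG2 liver cells; 24 h treatment; total RNA → oligo(dT) RT → PCR → FAM primer extension → HpaI cut → CE. Bidirectional fit vs DMSO.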

[19] = ATG_ERE_CIS: Attagene CIS-FACTORIAL HepG2 Assay for Estrogen Response Element (ERE) (AID 2282940); details: HepG2 ERE cis-reporter, Attagene RNA transcript; actives raise or lower the signal
In short: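 Transient MRTU transfection of human HepG2; cis-element promoters; 24 h dosing; total RNA → RT (oligo dT) → PCR → 6-FAM primer extension → HpaI digest → CE fluorescence. Bidirectional fit, DMSO baseline.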

Measured: AC50

Chain of Hepatocyte nuclear factor 3-beta (Homo sapiens) (Q9Y261 whole entry, looked up): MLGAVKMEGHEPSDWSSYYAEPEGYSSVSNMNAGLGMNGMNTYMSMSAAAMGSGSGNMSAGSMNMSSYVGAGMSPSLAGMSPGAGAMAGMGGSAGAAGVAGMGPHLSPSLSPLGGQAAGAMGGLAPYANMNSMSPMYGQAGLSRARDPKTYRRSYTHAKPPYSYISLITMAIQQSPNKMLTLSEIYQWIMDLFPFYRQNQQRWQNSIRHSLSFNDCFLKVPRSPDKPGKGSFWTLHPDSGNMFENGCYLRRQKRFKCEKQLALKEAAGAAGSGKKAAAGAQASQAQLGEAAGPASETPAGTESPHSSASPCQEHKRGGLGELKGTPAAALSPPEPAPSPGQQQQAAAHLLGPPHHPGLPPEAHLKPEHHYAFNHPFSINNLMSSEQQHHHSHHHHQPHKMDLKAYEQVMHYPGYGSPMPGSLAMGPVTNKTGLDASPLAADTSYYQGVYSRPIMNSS
Chain of Transcription factor E2F1 (Homo sapiens) (Q01094 whole entry, looked up): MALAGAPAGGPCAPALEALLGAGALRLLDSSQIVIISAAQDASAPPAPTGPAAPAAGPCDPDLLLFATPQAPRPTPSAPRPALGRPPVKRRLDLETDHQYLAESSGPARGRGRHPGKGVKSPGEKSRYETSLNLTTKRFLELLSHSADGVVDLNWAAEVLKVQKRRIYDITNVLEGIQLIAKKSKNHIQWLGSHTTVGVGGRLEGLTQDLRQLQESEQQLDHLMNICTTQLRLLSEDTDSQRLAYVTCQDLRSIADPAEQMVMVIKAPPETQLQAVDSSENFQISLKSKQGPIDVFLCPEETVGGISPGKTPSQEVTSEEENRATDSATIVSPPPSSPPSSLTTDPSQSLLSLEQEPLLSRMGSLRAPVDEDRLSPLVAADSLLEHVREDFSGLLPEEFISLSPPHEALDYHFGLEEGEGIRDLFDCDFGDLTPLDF
Chain of Aryl hydrocarbon receptor (Homo sapiens) (P35869 whole entry, looked up): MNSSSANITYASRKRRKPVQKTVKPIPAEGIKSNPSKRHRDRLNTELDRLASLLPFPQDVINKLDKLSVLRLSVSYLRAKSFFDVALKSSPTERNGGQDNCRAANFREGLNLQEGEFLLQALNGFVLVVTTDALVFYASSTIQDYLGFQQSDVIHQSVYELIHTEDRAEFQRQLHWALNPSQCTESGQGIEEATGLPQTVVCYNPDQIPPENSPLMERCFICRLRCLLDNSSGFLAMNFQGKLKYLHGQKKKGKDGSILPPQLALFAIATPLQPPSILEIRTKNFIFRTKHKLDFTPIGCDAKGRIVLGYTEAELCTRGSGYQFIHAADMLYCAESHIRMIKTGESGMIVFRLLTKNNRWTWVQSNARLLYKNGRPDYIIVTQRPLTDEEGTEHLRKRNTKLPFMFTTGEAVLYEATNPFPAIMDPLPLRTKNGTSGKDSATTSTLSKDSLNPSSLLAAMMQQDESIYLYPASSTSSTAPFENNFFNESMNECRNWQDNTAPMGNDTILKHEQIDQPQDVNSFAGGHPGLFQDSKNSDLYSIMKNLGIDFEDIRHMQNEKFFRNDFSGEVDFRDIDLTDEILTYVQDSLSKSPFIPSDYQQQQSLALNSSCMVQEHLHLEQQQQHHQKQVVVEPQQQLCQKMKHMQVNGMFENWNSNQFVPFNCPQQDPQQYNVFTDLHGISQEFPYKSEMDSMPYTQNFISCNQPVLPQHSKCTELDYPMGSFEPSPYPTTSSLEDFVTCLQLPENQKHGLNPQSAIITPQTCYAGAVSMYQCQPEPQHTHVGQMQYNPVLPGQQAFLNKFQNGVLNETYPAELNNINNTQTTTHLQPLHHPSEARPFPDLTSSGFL
Chain of CCAAT/enhancer-binding protein beta (Homo sapiens) (P17676 whole entry, looked up): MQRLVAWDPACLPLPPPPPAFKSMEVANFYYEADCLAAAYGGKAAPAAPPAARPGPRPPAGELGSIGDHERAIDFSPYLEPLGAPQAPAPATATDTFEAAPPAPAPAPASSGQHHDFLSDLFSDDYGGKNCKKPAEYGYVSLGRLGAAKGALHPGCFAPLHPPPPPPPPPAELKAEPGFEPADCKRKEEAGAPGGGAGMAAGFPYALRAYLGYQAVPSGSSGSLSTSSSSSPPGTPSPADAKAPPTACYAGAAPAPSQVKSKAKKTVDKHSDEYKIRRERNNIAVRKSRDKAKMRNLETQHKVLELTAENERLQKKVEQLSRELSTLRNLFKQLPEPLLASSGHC

CC(C)[C@@H]1CC[C@@H](C)CC1=O
not listed: [17] | [18] | [19]
inactive: all other assays above

CC(C#N)(CCC(=O)O)N=NC(C)(C#N)CCC(=O)O (configuration not stated)
not listed: [19]
inactive: all other assays above

O=C[C@H](O)[C@H](O)[C@H](O)CO
not listed: [17] | [18] | [19]
inactive: all other assays above

C[Si](O[Si](C)(C)C)O[Si](C)(C)C
active: [5] 52.8 µM
not listed: [13] | [19]
inactive: all other assays above

CC1=CC(=O)NS(=O)(=O)O1
not listed: [19]
inactive: all other assays above

C=CC(C)(O)CCC=C(C)CCC=C(C)C (configuration not stated)
inactive: [4] | [8] | [9] | [18] | [14] | [15]
active: [1] 126 µM | [2] 137 µM | [3] 183 µM | [5] 51 µM | [6] 154 µM | [7] 161 µM | [10] 131 µM | [11] 166 µM | [12] 100 µM | [17] 164 µM | [16] 178 µM

CCCC/C=C\CCCCCCCCCC=O
not listed: [17] | [19]
inactive: all other assays above

CCCCCCCCCCCCN
active: [4] 10.2 µM
not listed: [17] | [19]
inactive: all other assays above

O=C(O)c1ccc([N+](=O)[O-])cc1
not listed: [19]
inactive: all other assays above

C=CCOC(=O)CCC1CCCCC1
not listed: [14] | [19]
inactive: all other assays above

O=CCCc1ccccc1
not listed: [18] | [19]
inactive: all other assays above

CC(C)CCCCCCCOC(=O)c1ccc(C(=O)OCCCCCCCC(C)C)c(C(=O)OCCCCCCCC(C)C)c1
not listed: [19]
inactive: all other assays above

CCN(CC)c1ccc2c(-c3ccccc3C(=O)O)c3ccc(=[N+](CC)CC)cc-3oc2c1
active: [4] 130 µM | [8] 158 µM | [12] 135 µM
not listed: [13]
inactive: all other assays above

CCCCCCOC(=O)CCCCC
not listed: [14] | [18] | [19]
inactive: all other assays above

Cc1ccc(C(C)C)cc1O
not listed: [13] | [19]
inactive: all other assays above
